# Where “and” joins values, the source holds several entries; their conditions need not be identical. Equal values may be shown once. Compounds without any hit were thinned out: in the full panel of roughly 83,000, 20% have a hit.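 96-well plates, one dose, 48 hours. Percent growth reported; active if below 10.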 Calls of active or inactive are those of the source.
# Test system: CCRF-CEM leukemia
# Assay: NCI-60 one-dose screen, 48 h (100 = growth as untreated, 0 = no growth, -100 = all killed)
# Details: 10 µM
# Description: Growth inhibition of the CCRF-CEM human tumor cell line is measured as a screen for anti-cancer activity. Cells are grown in 96 well plates and exposed to the test compound for 48 hours. Compounds are tested at a single concentration, which is 10^-5 M for most compounds. The reported endpoint is percent growth (GI% or GIPRCNT), where numbers from 0 - 100% represent growth inhibition, and numbers from -100% - 0 represent cell death. For example, a value of 40 represents 60% growth inhibition. A value of 0 means no net growth occurred over the course of the experiment. A value of -40 indicates 40% of cells at the beginning of the experiment died by the end of the experiment. A value of -100 means all cells are dead at the end of the experiment.
# NCI-60 Human Tumor Cell Lines Screen was performed using the standard one-dose NCI protocol, which is described in more detail at https://dtp.cancer.gov/discovery_development/nci-60/default.htm.
# Compounds with GIPRCNT values below 10 were considered active. Activity score was based on GIPRCNT using the following formula: […]
# Score is 0 for GIPRCNT values of 100 or above, 50 for GIPRCNT values of 0, and 100 for GIPRCNT values of -100.
row,SMILES,growth
1,COc1cc2c(c(OC)c1OC)-c1ccc(O)c(=O)cc1[C@@H](NC(C)=O)CC2,16.2% (inactive)
2,N#CCc1ccccc1,97.3% (inactive)
3,NC(Cc1ccccc1)c1ccccc1 (stereo not given),110% (inactive) and 90% (inactive)
4,O=[N+]([O-])c1ccc(Br)c([N+](=O)[O-])c1,46.4% (inactive)
5,O=C(CBr)Nc1ccc(Cl)cc1,-28.3% (active)
6,COc1cc(/C=C\[N+](=O)[O-])ccc1O,6.86% (active) and 70.4% (inactive)
7,O=C(CBr)Nc1ccccc1,14.7% (inactive)
8,O=C(O)c1cc(Cc2ccc(O)c(C(=O)O)c2)ccc1O (tested in a mixture with another compound),0.136% (active)
9,Oc1c(I)cc(I)cc1I,94.5% (inactive)
10,Cn1c(O)c(N=O)c(=O)n(C)c1=O,111% (inactive) and 113% (inactive)
11,Cc1ccc(C(=O)C2C(c3ccccc3)N2C2CCCCC2)cc1 (stereo not given),94.2% (inactive) and 96% (inactive)
12,O=[P+](O)c1ccccc1,79.9% (inactive)
13,CCOP(=O)(OCC)/C(C#N)=C/c1ccc(Br)cc1,100% (inactive)
14,COc1ccc(/C=C\[N+](=O)[O-])cc1OC,70.2% (inactive) and 27.2% (inactive)
15,O=c1[nH]c2ccccc2n1C1CCN(CCCC(c2ccc(F)cc2)c2ccc(F)cc2)CC1,-0.815% (active) and 31.2% (inactive)
16,COC12C(COC(N)=O)C3=C(C(=O)C(C)=C(N)C3=O)N1CC1C2N1C (stereo not given),24.8% (inactive)
17,S=C=NCCc1ccccc1,16.7% (inactive)
18,COC12c3c(C)cc(O)c4c(=O)occ(c34)C(=O)C1C13COC(=O)c4c(O)cc(C)c(c41)C(=O)C2C3OC(C)=O (stereo not given),96.2% (inactive)
19,C/C1=C\[C@H](C)C[C@H](C)OC(=O)C[C@H](c2ccc(O)cc2)NC(=O)[C@@H](Cc2c(Br)[nH]c3ccccc23)N(C)C(=O)[C@H](C)NC(=O)[C@@H](C)C1,-21.5% (active)
20,O=C1C(=O)c2ccccc2-c2ccccc21,-10.9% (active)

row,SMILES,growth
1,CC(=O)Nc1c2sscc-2n(C)c1=O,-58.3% (active)
2,Cc1cc(C)c(C[N+](C)(C)C)c(C)c1C,-2.18% (active)
3,CC1CCC2(OC1)OC1C(O)C3C4CCC5CC(OC6OC(CO)C(OC7OC(CO)C(O)C(OC8OCC(O)C(O)C8O)C7OC7OC(CO)C(O)C(OC8OC(CO)C(O)C(O)C8O)C7O)C(O)C6O)C(O)CC5(C)C4CCC3(C)C1C2C (stereo not given),-15.7% (active)
4,C=C1C(=O)O[C@@H]2C[C@@H](C)[C@@H]3C=CC(=O)[C@@]3(C)[C@@H](O)[C@H]12,-42.4% (active)
5,C[CH2][Hg][S]c1ccccc1C(=O)O,-17.5% (active)
6,CC(=O)[O][Hg][c]1c(C)c(C)cc(C)c1C,3.85% (active)
7,O=C1C=Cc2ccccc2C1=O,74.1% (inactive)
8,CC(C)(C)OOC(=O)/C=C\C(=O)OOC(C)(C)C,96.4% (inactive)
9,Oc1c(Cl)cc(Cl)c2ccccc12.[Cu+2],48.5% (inactive)
10,ClCc1ccc2ccccc2n1,103% (inactive)
11,COC(=O)C1C(O)C(C)C(O)C(C)/C=C\C=C(C)C(=O)Nc2c(C)c(OC(C)=O)c3c(c2O)C(=O)C(C)=C2OCOC(=C23)C(C)=CC(C)(O)C(O)C(C)C1O (stereo not given),96.1% (inactive)
12,COc1cc(/C=C/[N+](=O)[O-])cc(Br)c1OC,6.59% (active)
13,CC[C@@H](C)[C@@H]1NC(=O)C(NC(=O)C(CC(C)C)N(C)C(=O)C2CCCN2C(=O)C(C)O)C(C)OC(=O)C(Cc2ccc(OC)cc2)N(C)C(=O)C2CCCN2C(=O)C(CC(C)C)NC(=O)C(C)C(=O)C(C(C)C)OC(=O)C[C@H]1O (stereo not given in full),-20.7% (active)
14,O=[N+]([O-])c1ccc(N(CCO)CCO)c2c1no[n+]2[O-],-38% (active)
15,Oc1ccccc1-c1ccccc1,103% (inactive) and 94.8% (inactive)
16,COc1ccc(/C=C(\C)[N+](=O)[O-])cc1OC,-16.4% (active)
17,O=[N+]([O-])/C=C/c1ccc(Cl)cc1[N+](=O)[O-],8.23% (active)
18,CN(C)CC1(N)C(=O)NC(=O)NC1=O,99.1% (inactive)
19,NC(=O)c1cc([N+](=O)[O-])c(Cl)c([N+](=O)[O-])c1,-32.4% (active)
20,COC(C(=O)C(O)C(C)O)C1Cc2cc3cc(OC4CC(OC(C)=O)C(OC5CC(O)C(OC)C(C)O5)C(C)O4)cc(O)c3c(O)c2C(=O)C1OC1CC(OC2CC(OC3CC(C)(O)C(OC(=O)C(C)C)C(C)O3)C(O)C(C)O2)C(O)C(C)O1 (stereo not given),-13.4% (active)

# Reference: PubChem BioAssay (NCI)
